Source: PubChem BioAssay
USP8 block = blocks human USP8 ubiquitin-rhodamine cleavage; P40818; hit rate 4.2% among 47,000; purified USP8, Ub-rhodamine cleavage fluorescence, 30 min; AID 1645853; inhibition, % at 20 µM
USP28 block = inhibitors of human USP28 deubiquitinase; Q96RU2; purified USP28, Ub-rhodamine cleavage fluorescence, 30 min; inhibition, % at 25 µM; hit rate 3% among 47,000; AID 1645857
Target sequence (Q96RU2 whole entry, looked up): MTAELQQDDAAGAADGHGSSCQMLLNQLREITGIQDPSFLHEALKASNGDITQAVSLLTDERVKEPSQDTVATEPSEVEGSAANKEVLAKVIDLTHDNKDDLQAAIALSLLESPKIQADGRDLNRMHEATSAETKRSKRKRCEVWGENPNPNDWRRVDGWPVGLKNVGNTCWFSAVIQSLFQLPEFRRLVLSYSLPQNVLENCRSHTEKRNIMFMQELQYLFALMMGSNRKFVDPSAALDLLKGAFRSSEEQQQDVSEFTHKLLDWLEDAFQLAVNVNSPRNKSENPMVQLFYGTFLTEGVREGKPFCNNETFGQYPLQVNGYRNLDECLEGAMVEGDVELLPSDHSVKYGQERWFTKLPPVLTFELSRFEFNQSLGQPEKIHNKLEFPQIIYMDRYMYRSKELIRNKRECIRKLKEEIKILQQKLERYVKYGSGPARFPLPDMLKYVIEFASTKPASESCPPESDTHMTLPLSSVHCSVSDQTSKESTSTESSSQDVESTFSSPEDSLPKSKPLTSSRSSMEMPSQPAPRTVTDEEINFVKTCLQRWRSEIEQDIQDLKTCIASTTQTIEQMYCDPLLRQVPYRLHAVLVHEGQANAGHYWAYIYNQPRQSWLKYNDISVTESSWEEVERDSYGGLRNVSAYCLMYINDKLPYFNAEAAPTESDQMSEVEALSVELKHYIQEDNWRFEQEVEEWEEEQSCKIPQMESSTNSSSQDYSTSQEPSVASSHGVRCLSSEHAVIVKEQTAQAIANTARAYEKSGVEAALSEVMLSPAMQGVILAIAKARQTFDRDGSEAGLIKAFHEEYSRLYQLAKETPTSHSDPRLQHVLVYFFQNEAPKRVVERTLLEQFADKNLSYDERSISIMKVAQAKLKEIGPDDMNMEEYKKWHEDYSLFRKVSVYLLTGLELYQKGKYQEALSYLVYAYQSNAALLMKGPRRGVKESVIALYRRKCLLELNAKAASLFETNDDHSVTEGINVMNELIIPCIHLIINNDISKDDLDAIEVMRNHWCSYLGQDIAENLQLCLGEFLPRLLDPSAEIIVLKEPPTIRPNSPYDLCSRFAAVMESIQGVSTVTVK
USP30 inh = inhibitors of human USP30 deubiquitinase | purified USP30, Ub-rhodamine cleavage fluorescence | inhibition, % at 25 µM | hit rate 5.3% among 47,000
USP10 block = inhibitors of human USP10 deubiquitinase; purified USP10, Ub-rhodamine fluorescence, 60 min; Q14694; hit rate 1.1% among 47,000; AID 1645856; inhibition, % at 20 µM
USP17 inh = blocks human USP17 ubiquitin-rhodamine cleavage; A8MUK1; purified USP17, Ub-rhodamine cleavage fluorescence, 3 h; inhibition, % at 50 µM; hit rate 6.5% among 47,000; AID 1645855
* = called active by the depositor. Rows were chosen to be rich in hits. Some 13% of all compounds tested hit in one or more screens of this group. Cut-off read from the data, not from the text of the source: active = inhibition above about 30%; inactive = the rest.

For Cc1cccc(OCC(=O)Nc2nc3c(s2)CCCC3)c1 the results were USP8 block -19.3, USP28 block 48.4*, USP30 inh 24.4, USP10 block 13.7 and USP17 inh 13.3.
`CC1CCN(c2ccc(N3CCC(C(=O)NC4CCCCC4)CC3)nn2)CC1` gave USP8 block -23.9, USP28 block -5.9, USP30 inh -25.7, USP10 block -4.8 and USP17 inh -8.4.
Cc1nn(-c2ccccc2)cc1-c1noc(C(=O)NCCCc2ccccc2)n1 was read as USP8 block 20.5, USP28 block 17.6, USP30 inh 32.3*, USP10 block 7.9 and USP17 inh 20.6.
COc1ccc(CNC(=O)Cc2ccc3ccccc3c2)cc1OC was read as USP8 block 9.0, USP28 block 4.3, USP30 inh 5.2, USP10 block -1.1 and USP17 inh -1.9.
For CC1(C)C(=O)Nc2ccccc2N1C(=O)COc1ccc(-c2nnco2)cc1 the results were USP8 block 6.0, USP28 block -1.0, USP30 inh 8.8, USP10 block 0.1 and USP17 inh 3.8.
Cc1ccc(N2CC(C(=O)Nc3cccc(-c4noc(C)n4)c3)CC2=O)cc1 (stereo not drawn) was read as USP8 block 40.4*, USP28 block -2.2, USP30 inh 5.1, USP10 block 25.4 and USP17 inh 11.0.
Screening COc1ccc(CNC(=O)c2ccc(S(=O)(=O)Nc3ccccc3F)cc2)cc1 returned USP8 block 11.5, USP28 block 10.9, USP30 inh 31.0*, USP10 block 7.0 and USP17 inh 24.6.
CCCCOc1ccc(S(=O)(=O)NCCc2cn3ccccc3n2)cc1 was read as USP8 block 15.8, USP28 block 3.2, USP30 inh 16.7, USP10 block 0.3 and USP17 inh 1.0.
For CCOc1ccc2nc(NC(=O)CCS(=O)(=O)c3ccc4c(c3)CCN4C(C)=O)sc2c1 the results were USP8 block 20.9, USP28 block 2.7, USP30 inh -90.1, USP10 block -5.5 and USP17 inh 19.6.
For CCc1nc2c(c(=O)c3ccccc3n2C)c(=O)n1-c1ccc(C)cc1 the results were USP8 block 30.6*, USP10 block 5.2 and USP17 inh 48.6*.
Screening CCc1cccc(NC(=O)Cn2c(=O)nc(N3CCCCC3)c3ccccc32)c1 returned USP8 block 25.1, USP28 block 8.4, USP30 inh 9.0, USP10 block 3.9 and USP17 inh 42.9*.
For CCN1CCN(c2cc(C)c3cc(NC(=O)c4cncc(Br)c4)ccc3n2)CC1 the results were USP8 block -5.7, USP28 block 20.7, USP30 inh -43.9, USP10 block -3.0 and USP17 inh -15.6.
For CCOc1ccc(NC(=O)CSc2cc(=O)n(C)c3cc(Cl)ccc23)cc1 the results were USP8 block 0.2, USP28 block 2.2, USP30 inh 17.7, USP10 block -0.2 and USP17 inh 46.5*.
Cc1ccc(CNC(=O)C2CCCN(c3ccc4nncn4n3)C2)cc1 (stereo not drawn) was read as USP8 block 1.8, USP28 block -0.5, USP30 inh -8.5, USP10 block -1.3 and USP17 inh -1.1.
Screening Cc1cc2c(cc1S(=O)(=O)N(C)CCCc1ccco1)OCC(=O)N2 returned USP8 block 4.8, USP28 block 2.6, USP30 inh -11.1, USP10 block 2.0 and USP17 inh 0.0.
`OC(c1ccc2c(c1)OCO2)c1ncc(-c2ccc(Cl)cc2)[nH]1` (stereo not drawn) gave USP8 block 5.0, USP28 block -4.4, USP30 inh -43.1, USP10 block -5.5 and USP17 inh -11.5.
`O=C(NCc1ccc(Cl)cc1)c1noc2c1CCc1sccc1-2` gave USP8 block 74.7*, USP28 block -4.7, USP30 inh -24.9, USP10 block -7.0 and USP17 inh 29.8.
Cc1ccc(CNC(=O)NC2CCN(c3ccccc3)C2=O)cc1 (stereo not drawn) was read as USP8 block 31.8*, USP28 block 9.2, USP30 inh 32.8*, USP10 block 5.7 and USP17 inh 7.6.
`Cc1ncc2c(n1)CCN(S(=O)(=O)c1ccccc1)C2` gave USP8 block -2.2, USP10 block -0.9 and USP17 inh -13.6.
Screening Cc1cc(C)cc(N2CC(C)Cn3c2nc2c3c(=O)n(CC(=O)OCc3ccccc3)c(=O)n2C)c1 (stereo not drawn) returned USP8 block -15.2, USP28 block -0.5, USP30 inh 0.8, USP10 block 5.6 and USP17 inh 0.0.
